Laboratory results reported in PubChem BioAssay (EPA / NIEHS).
Values joined by “and” are separate entries in the source; they are usually repeats but may differ in a detail not shown here. Identical values can stand only once. The source holds several records for some structures; these can differ, active in one and inactive in another. Active and inactive are the calls of the source. Rule for the calls: active = hit-call score of the fitted dose curve at least 0.9, where 1 is the maximum; inactive = score below 0.9.

Experiments:
[1] = BSK_CASM3C_SRB: Viability Assessment in the BioMAP Diversity Plus: CASM3C Assay (AID 2283050); settings: primary human coronary artery smooth muscle cells;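 note: total protein by SRB staining as cytotoxicity measure in parallel cultures; cells exposed to compound for 24 h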
[2] = read-out: Thrombomodulin, THBD (gene 7056); experiment: BSK_CASM3C_Thrombomodulin: BioMAP Diversity Plus: CASM3C Assay for Thrombomodulin Biomarker Activity (AID 2283051); settings: primary human coronary artery smooth muscle cells; actives raise or lower the signal;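 note: thrombomodulin protein level measured by ELISA 24 h after dosing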
[3] = read-out: Tissue Factor, F3 (gene 2152); experiment: BSK_CASM3C_TissueFactor: BioMAP Diversity Plus: CASM3C Assay for Tissue Factor Biomarker Activity (AID 2283052); settings: primary human coronary artery smooth muscle cells; actives raise or lower the signal;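 note: cell surface tissue factor protein level read by ELISA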
[4] = read-out: Interferon-gamma inducible Protein 10 (IP10), CXCL10 (gene 3627); experiment: BSK_hDFCGF_IP10: BioMAP Diversity Plus: hDFCGF Assay for Interferon-gamma inducible Protein 10 (IP10) Biomarker Activity (AID 2283053); settings: primary human foreskin fibroblasts; actives raise or lower the signal
Summary of the method: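 Chemical-treated human skin fibroblasts (primary) were sampled at 24 h for IP-10 by ELISA. Both increases and decreases relative to DMSO were scored.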

[5] = read-out: Urokinase-type plasminogen activator receptor (uPAR), PLAUR (gene 5329); experiment: BSK_CASM3C_uPAR: BioMAP Diversity Plus: CASM3C Assay for Urokinase-type plasminogen activator receptor (uPAR) Biomarker Activity (AID 2283054); settings: primary human coronary artery smooth muscle cells; actives raise or lower the signal;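 note: cell-surface uPAR protein level quantified by ELISA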
[6] = read-out: Vascular cell adhesion molecule 1 (VCAM1), VCAM1 (gene 7412); experiment: BSK_CASM3C_VCAM1: BioMAP Diversity Plus: CASM3C Assay for Vascular cell adhesion molecule 1 (VCAM1) Biomarker Activity (AID 2283055); settings: primary human coronary artery smooth muscle cells; actives raise or lower the signal;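 note: VCAM-1 protein level quantified by ELISA on the cells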
[7] = read-out: Collagen III, COL3A1 (gene 1281); experiment: BSK_hDFCGF_CollagenIII: BioMAP Diversity Plus: hDFCGF Assay for Collagen III Biomarker Activity (AID 2283056); settings: primary human foreskin fibroblasts; actives raise or lower the signal
Summary of the method: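 ELISA readout of Collagen III in human dermal (foreskin) fibroblasts, taken 24 h post-treatment. Gain or loss relative to DMSO vehicle fitted in both directions.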

[8] = read-out: Epidermal growth factor receptor (EGFR), EGFR (gene 1956); experiment: BSK_hDFCGF_EGFR: BioMAP Diversity Plus: hDFCGF Assay for Epidermal growth factor receptor (EGFR) Biomarker Activity (AID 2283057); settings: primary human foreskin fibroblasts; actives raise or lower the signal
Summary of the method: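 Cell-based multiplexed assay in primary human foreskin fibroblasts. EGFR is read by ELISA 24 h after treatment and compared with DMSO controls.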

[9] = read-out: Interleukin-8 (IL8), CXCL8 (gene 3576); experiment: BSK_hDFCGF_IL8: BioMAP Diversity Plus: hDFCGF Assay for Interleukin-8 (IL8) Biomarker Activity (AID 2283058); settings: primary human foreskin fibroblasts; actives raise or lower the signal
Summary of the method: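 IL-8 levels read by ELISA at 24 hours after dosing human skin fibroblast cultures. Parallel SRB staining assessed overt cytotoxicity, and gain or loss of signal was fitted against DMSO control.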

[10] = BSK_hDFCGF_Proliferation: Cell Proliferation Assessment in the BioMAP Diversity Plus: hDFCGF Assay (AID 2283059); settings: primary human foreskin fibroblasts;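 note: curves fitted for both rise and fall of signal versus DMSO baseline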
Summary of the method: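 This proliferation readout used SRB total-protein staining of human foreskin fibroblasts […], normalized to DMSO with bidirectional curve fitting.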

[11] = read-out: Macrophage colony-stimulating factor (MCSF), CSF1 (gene 1435); experiment: BSK_hDFCGF_MCSF: BioMAP Diversity Plus: hDFCGF Assay for Macrophage colony-stimulating factor (MCSF) Biomarker Activity (AID 2283060); settings: primary human foreskin fibroblasts; actives raise or lower the signal
Summary of the method: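 M-CSF levels read by ELISA at 24 h post-dosing in human skin fibroblasts. Parallel cultures stained with SRB assessed cytotoxicity at the same time point; response fitted in both directions against the DMSO baseline.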

[12] = BSK_hDFCGF_SRB: Viability Assessment in the BioMAP Diversity Plus: hDFCGF Assay (AID 2283061); settings: primary human foreskin fibroblasts;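 note: cells exposed to compound for 24 h before the read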
Summary of the method: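 Viability was read as total protein: after 10% TCA fixation, wells were stained with 0.1% sulforhodamine B and read at 560 nm. Primary human foreskin fibroblasts were dosed for 24 h, with bidirectional fitting versus DMSO.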

[13] = read-out: TIMP metallopeptidase inhibitor 1 (TIMP1), TIMP1 (gene 7076); experiment: BSK_hDFCGF_TIMP1: BioMAP Diversity Plus: hDFCGF Assay for TIMP metallopeptidase inhibitor 1 (TIMP1) Biomarker Activity (AID 2283062); settings: primary human foreskin fibroblasts; actives raise or lower the signal
Summary of the method: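 TIMP-1 measured by ELISA 24 h after chemical dosing of primary human skin fibroblasts, with gain or loss fitted relative to DMSO. Parallel SRB staining (560 nm) monitored overt cytotoxicity.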

[14] = read-out: Monokine induced gamma interferon (MIG), CXCL9 (gene 4283); experiment: BSK_hDFCGF_MIG: BioMAP Diversity Plus: hDFCGF Assay for Monokine induced gamma interferon (MIG) Biomarker Activity (AID 2283063); settings: primary human foreskin fibroblasts; actives raise or lower the signal
Summary of the method: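 Human primary foreskin fibroblasts in the hDFCGF system, exposed to test chemical for 24 h; MIG measured by ELISA. Bidirectional curve fitting against DMSO negative control as activity baseline.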

[15] = read-out: Matrix Metallopeptidase 1 (MMP1), MMP1 (gene 4312); experiment: BSK_hDFCGF_MMP1: BioMAP Diversity Plus: hDFCGF Assay for Matrix Metallopeptidase 1 (MMP1) Biomarker Activity (AID 2283064); settings: primary human foreskin fibroblasts; actives raise or lower the signal
Summary of the method: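 ELISA read-out of MMP1 from human foreskin fibroblasts (primary skin cells), 24 h post-dose. Gain or loss of signal was fitted bidirectionally versus DMSO negative control; cytotoxicity was checked by SRB in parallel cultures.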

[16] = read-out: Vascular cell adhesion molecule 1 (VCAM1), VCAM1 (gene 7412); experiment: BSK_hDFCGF_VCAM1: BioMAP Diversity Plus: hDFCGF Assay for Vascular cell adhesion molecule 1 (VCAM1) Biomarker Activity (AID 2283065); settings: primary human foreskin fibroblasts; actives raise or lower the signal;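 for AC50: VCAM-1 protein level quantified by ELISA after 24 h chemical exposure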
Summary of the method: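 ELISA readout of VCAM-1 on human dermal fibroblast primary cultures, 24 h after chemical exposure. Gain or loss of signal fitted in both directions against DMSO baseline.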

[17] = read-out: Plasminogen activator inhibitor-1 (PAI1), SERPINE1 (gene 5054); experiment: BSK_hDFCGF_PAI1: BioMAP Diversity Plus: hDFCGF Assay for Plasminogen activator inhibitor-1 (PAI1) Biomarker Activity (AID 2283066); settings: primary human foreskin fibroblasts; actives raise or lower the signal
Summary of the method: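 Human skin fibroblast cultures receive chemical for 24 h before PAI-1 is measured by ELISA; signal changes are fitted bidirectionally against DMSO-treated wells.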

[18] = read-out: Intercellular Adhesion Molecule 1 (ICAM1), ICAM1 (gene 3383); experiment: BSK_KF3CT_ICAM1: BioMAP Diversity Plus: KF3CT Assay for Intercellular Adhesion Molecule 1 (ICAM1) Biomarker Activity (AID 2283067); settings: primary human keratinocytes with fibroblasts; actives raise or lower the signal
Summary of the method: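 Cell-surface ICAM-1 was measured by ELISA 24 h after dosing primary human skin keratinocytes co-cultured with fibroblasts. Parallel SRB staining tracked overt cytotoxicity. Gain or loss of signal was fitted relative to DMSO.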

[19] = BSK_KF3CT_SRB: Viability Assessment in the BioMAP Diversity Plus: KF3CT Assay (AID 2283069); settings: primary human keratinocytes with fibroblasts;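 note: total protein by sulforhodamine B staining as a cytotoxicity measure; read 24 h after compound addition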
Summary of the method: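 SRB read-out at 560 nm (0.1% stain, TCA-fixed cells) gauges overt cytotoxicity in a human skin keratinocyte–fibroblast co-culture 24 h post-dosing. Signal change was fitted bidirectionally relative to DMSO control.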

[20] = read-out: Interferon-gamma inducible Protein 10 (IP10), CXCL10 (gene 3627); experiment: BSK_KF3CT_IP10: BioMAP Diversity Plus: KF3CT Assay for Interferon-gamma inducible Protein 10 (IP10) Biomarker Activity (AID 2283068); settings: primary human keratinocytes with fibroblasts; actives raise or lower the signal
Summary of the method: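 Signal is secreted/surface IP-10 by ELISA in a human primary skin co-culture of keratinocytes and foreskin fibroblasts, taken 24 h post-dosing; DMSO served as negative control.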

## c1cc2ccc3cccc4ccc(c1)c2c34
[1]
  outcome: inactive
[2]
  outcome: inactive
[3]
  outcome: inactive
[4]
  outcome: inactive
[5]
  outcome: inactive
[6]
  outcome: inactive
[7]
  outcome: inactive
[8]
  outcome: inactive
[9]
  outcome: inactive
[10]
  AC50: 15 µM (active)
[11]
  outcome: inactive
[12]
  outcome: inactive
[13]
  outcome: inactive
[14]
  outcome: inactive
[15]
  outcome: inactive
[16]
  outcome: inactive
[17]
  outcome: inactive
[18]
  outcome: inactive
[19]
  outcome: inactive

## CCCCCCOC(=O)c1ccccc1C(=O)OCCCCCC
[1]
  outcome: inactive
[2]
  AC50: 17.5 µM (active)
[3]
  outcome: inactive
[4]
  outcome: inactive
[5]
  outcome: inactive
[6]
  outcome: inactive
[7]
  AC50: 7.56 µM (active)
[8]
  outcome: inactive
[9]
  outcome: inactive
[10]
  AC50: 11.2 µM (active)
[12]
  outcome: inactive
[13]
  outcome: inactive
[14]
  outcome: inactive
[15]
  outcome: inactive
[16]
  outcome: inactive
[17]
  outcome: inactive
[18]
  outcome: inactive
[19]
  outcome: inactive

## O=C(NC(=O)c1c(F)cccc1F)Nc1cc(Cl)c(OC(F)(F)C(F)F)c(Cl)c1
[1]
  outcome: inactive
[2]
  outcome: inactive
[3]
  outcome: inactive
[4]
  outcome: inactive
[5]
  outcome: inactive
[6]
  outcome: inactive
[7]
  outcome: inactive
[8]
  outcome: inactive
[9]
  outcome: inactive
[10]
  outcome: inactive
[11]
  outcome: inactive
[12]
  outcome: inactive
[13]
  outcome: inactive
[14]
  outcome: inactive
[15]
  outcome: inactive
[16]
  outcome: inactive
[17]
  outcome: inactive
[18]
  outcome: inactive
[20]
  outcome: inactive
[19]
  outcome: inactive

## CCSC(=O)N(CC)C1CCCCC1
[1]
  outcome: inactive
[2]
  outcome: inactive
[3]
  outcome: inactive
[4]
  outcome: inactive
[5]
  outcome: inactive
[6]
  outcome: inactive
[7]
  outcome: inactive
[8]
  outcome: inactive
[9]
  outcome: inactive
[10]
  outcome: inactive
[11]
  outcome: inactive
[12]
  outcome: inactive
[13]
  outcome: inactive
[14]
  outcome: inactive
[15]
  outcome: inactive
[16]
  outcome: inactive
[17]
  outcome: inactive
[18]
  outcome: inactive
[19]
  outcome: inactive

## COc1ccc(O)c(C(C)(C)C)c1
[1]
  outcome: inactive
[2]
  outcome: inactive
[3]
  outcome: inactive
[4]
  outcome: inactive
[5]
  outcome: inactive
[6]
  outcome: inactive
[7]
  AC50: 3.97 µM (active) and 8.37 µM (active)
  outcome: inactive
[8]
  outcome: inactive
[9]
  outcome: inactive
[10]
  outcome: inactive
[11]
  outcome: inactive
[12]
  outcome: inactive
[13]
  outcome: inactive
[14]
  outcome: inactive
[15]
  outcome: inactive
[16]
  outcome: inactive
[17]
  outcome: inactive
[18]
  outcome: inactive
[19]
  outcome: inactive

## O=C(O)C(F)(F)C(F)(F)C(F)(F)C(F)(F)C(F)(F)C(F)(F)C(F)(F)C(F)(F)F
[1]
  outcome: inactive
[2]
  outcome: inactive
[3]
  AC50: 7.84 µM (active)
  outcome: inactive
[5]
  outcome: inactive
[6]
  outcome: inactive
[7]
  AC50: 7.13 µM (active)
  outcome: inactive
[8]
  outcome: inactive
[9]
  outcome: inactive
[10]
  AC50: 34.2 µM (active) and 20.8 µM (active) and 46.7 µM (active)
[11]
  outcome: inactive
[12]
  outcome: inactive
[13]
  outcome: inactive
[14]
  AC50: 19 µM (active)
  outcome: inactive
[15]
  outcome: inactive
[16]
  AC50: 48.5 µM (active)
  outcome: inactive
[17]
  outcome: inactive
[18]
  outcome: inactive
[19]
  outcome: inactive
